The supplement of paper PMC10849652
Targets with a hit are over-represented here; the source holds about 7,900 in all. About 0.6% of all pairs of compound and target were hits.

compound: c1cn2cc(-c3ccc4cn[nH]c4c3)nc(Nc3ccc(N4CCOCC4)cc3)c2n1 [entospletinib]; assay: log2 fold change, soluble protein after heating vs DMSO (PISA); higher = thermal stabilisation; K562 cells, 10 uM, 30 min; active = over 0.2 and 3.5 SD of the protein, either way, in both replicates (recomputed)
Procedure, shortened: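 Aliquots of K562 cells (2×10^6 cells/mL) treated with 10 μM compound for 30 min were heated for 3 min over 48°C-58°C. After pooling and extraction in PBS with 0.5% NP-40 at 4°C, soluble protein from a 21,000xg, 90 min spin was quantified by TMTpro 16plex LC-MS/MS with channel sums equalised. Thermal stability is expressed against control samples, from duplicates, as a log2 fold change.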

Sequence of UniProt Q9NX38 (Q9NX38 whole entry, looked up): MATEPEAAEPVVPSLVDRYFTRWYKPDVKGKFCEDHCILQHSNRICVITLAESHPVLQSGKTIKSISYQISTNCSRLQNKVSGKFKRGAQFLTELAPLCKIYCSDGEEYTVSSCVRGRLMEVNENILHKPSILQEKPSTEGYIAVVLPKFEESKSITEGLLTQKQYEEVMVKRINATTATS
Sequence of UniProt Q8N5I2 (Q8N5I2 whole entry, looked up): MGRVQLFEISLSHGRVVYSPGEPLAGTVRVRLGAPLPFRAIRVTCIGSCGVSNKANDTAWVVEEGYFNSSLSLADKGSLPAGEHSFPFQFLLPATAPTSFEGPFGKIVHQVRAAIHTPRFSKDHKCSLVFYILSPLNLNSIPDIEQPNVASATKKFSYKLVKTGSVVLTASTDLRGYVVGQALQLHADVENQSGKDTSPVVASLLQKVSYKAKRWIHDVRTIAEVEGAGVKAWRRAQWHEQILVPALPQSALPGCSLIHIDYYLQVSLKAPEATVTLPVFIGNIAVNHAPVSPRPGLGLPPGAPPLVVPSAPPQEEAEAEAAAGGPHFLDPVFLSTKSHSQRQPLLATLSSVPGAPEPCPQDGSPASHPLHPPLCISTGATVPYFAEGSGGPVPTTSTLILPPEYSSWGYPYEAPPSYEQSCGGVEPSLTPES
Sequence of UniProt Q96CW1 (Q96CW1 whole entry, looked up): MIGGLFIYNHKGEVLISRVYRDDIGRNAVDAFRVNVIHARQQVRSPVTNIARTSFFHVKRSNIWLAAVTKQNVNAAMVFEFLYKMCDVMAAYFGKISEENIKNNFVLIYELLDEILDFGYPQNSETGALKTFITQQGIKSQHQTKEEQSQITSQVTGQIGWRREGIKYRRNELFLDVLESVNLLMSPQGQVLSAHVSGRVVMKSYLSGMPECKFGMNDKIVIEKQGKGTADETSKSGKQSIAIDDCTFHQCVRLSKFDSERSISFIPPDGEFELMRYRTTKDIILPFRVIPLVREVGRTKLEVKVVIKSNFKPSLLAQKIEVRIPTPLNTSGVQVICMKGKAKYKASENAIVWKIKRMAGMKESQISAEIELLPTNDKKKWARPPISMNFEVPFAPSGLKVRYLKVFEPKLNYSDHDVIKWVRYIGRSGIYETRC
Sequence of UniProt Q92934 (Q92934 whole entry, looked up): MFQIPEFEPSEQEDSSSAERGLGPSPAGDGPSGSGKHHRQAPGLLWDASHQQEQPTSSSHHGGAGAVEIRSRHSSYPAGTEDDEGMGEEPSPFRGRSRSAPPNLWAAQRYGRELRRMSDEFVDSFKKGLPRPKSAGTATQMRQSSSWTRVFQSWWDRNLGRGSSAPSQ
Sequence of UniProt Q00973 (Q00973 whole entry, looked up): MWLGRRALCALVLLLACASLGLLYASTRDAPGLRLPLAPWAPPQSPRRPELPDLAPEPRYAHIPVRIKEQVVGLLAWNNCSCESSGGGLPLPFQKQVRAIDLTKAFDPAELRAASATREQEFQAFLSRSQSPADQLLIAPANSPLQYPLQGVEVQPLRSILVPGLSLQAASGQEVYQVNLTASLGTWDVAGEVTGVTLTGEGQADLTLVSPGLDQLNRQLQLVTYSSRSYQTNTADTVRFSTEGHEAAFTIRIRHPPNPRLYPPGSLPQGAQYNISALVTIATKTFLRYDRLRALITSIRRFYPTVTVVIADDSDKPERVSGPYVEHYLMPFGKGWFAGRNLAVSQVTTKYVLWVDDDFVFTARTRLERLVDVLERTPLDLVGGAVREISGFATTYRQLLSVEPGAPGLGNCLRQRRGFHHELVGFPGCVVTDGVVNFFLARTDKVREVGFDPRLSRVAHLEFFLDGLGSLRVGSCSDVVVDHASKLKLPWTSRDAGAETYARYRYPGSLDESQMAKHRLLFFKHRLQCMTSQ
Sequence of UniProt P11766 (P11766 whole entry, looked up): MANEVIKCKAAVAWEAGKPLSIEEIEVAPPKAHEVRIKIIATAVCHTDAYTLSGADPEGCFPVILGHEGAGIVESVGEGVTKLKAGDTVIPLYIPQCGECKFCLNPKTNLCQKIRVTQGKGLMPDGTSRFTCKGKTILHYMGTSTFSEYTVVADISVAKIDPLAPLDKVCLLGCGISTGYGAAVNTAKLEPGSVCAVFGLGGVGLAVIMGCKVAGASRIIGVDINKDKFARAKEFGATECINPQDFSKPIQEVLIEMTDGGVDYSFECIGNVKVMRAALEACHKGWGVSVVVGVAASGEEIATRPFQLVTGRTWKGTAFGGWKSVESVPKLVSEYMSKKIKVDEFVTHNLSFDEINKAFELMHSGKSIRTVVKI
Sequence of UniProt P42025 (P42025 whole entry, looked up): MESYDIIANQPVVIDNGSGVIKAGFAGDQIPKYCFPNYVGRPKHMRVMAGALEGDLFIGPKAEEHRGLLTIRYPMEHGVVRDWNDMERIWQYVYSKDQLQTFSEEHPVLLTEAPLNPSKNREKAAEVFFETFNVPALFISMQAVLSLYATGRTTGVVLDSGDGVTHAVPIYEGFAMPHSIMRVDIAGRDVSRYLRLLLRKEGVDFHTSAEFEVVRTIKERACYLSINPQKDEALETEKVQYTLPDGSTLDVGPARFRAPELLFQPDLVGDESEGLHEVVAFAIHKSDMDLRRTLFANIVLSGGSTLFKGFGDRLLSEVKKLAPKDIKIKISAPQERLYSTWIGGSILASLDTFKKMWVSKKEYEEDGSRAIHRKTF
Sequence of UniProt Q53FZ2 (Q53FZ2 whole entry, looked up): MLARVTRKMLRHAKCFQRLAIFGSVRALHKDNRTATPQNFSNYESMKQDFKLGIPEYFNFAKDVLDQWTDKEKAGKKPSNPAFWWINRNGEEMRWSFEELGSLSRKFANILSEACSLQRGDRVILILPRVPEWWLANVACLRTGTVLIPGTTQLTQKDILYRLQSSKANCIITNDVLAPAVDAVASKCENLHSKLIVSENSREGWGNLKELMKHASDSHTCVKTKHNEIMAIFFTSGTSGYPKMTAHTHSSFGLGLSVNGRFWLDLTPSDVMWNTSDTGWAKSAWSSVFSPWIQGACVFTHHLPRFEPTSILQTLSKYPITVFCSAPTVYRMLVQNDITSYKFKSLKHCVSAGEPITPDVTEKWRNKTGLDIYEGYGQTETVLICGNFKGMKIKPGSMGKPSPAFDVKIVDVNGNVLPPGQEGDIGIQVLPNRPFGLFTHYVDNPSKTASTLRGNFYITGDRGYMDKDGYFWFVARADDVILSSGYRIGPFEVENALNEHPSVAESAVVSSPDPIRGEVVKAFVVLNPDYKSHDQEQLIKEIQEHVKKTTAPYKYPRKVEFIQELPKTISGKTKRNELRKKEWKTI
Sequence of UniProt Q6P6C2 (Q6P6C2 whole entry, looked up): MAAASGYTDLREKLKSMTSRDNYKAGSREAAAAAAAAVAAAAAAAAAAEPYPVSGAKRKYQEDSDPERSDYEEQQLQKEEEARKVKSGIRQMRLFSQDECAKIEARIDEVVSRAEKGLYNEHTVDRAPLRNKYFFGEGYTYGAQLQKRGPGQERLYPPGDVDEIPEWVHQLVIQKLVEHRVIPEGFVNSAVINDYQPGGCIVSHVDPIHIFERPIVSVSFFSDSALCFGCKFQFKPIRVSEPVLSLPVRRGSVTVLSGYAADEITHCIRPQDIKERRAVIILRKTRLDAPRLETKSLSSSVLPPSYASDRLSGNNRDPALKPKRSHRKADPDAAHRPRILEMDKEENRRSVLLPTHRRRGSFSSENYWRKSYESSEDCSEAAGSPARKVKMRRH
Sequence of UniProt P40616 (P40616 whole entry, looked up): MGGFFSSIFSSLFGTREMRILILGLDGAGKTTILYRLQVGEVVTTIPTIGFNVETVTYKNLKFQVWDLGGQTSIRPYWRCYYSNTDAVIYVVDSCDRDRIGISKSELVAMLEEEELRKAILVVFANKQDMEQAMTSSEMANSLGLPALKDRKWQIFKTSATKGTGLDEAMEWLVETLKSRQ
Sequence of UniProt P53367 (P53367 whole entry, looked up): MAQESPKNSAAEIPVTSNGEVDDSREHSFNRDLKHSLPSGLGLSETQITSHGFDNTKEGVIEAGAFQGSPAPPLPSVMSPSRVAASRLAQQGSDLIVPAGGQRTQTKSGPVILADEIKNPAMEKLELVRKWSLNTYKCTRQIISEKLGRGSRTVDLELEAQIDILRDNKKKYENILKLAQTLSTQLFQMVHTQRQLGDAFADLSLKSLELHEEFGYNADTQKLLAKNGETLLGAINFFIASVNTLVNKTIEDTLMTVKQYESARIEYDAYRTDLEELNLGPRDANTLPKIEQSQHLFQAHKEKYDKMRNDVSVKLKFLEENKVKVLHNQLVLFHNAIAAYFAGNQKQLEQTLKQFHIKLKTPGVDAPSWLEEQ
Sequence of UniProt Q9Y6E2 (Q9Y6E2 whole entry, looked up): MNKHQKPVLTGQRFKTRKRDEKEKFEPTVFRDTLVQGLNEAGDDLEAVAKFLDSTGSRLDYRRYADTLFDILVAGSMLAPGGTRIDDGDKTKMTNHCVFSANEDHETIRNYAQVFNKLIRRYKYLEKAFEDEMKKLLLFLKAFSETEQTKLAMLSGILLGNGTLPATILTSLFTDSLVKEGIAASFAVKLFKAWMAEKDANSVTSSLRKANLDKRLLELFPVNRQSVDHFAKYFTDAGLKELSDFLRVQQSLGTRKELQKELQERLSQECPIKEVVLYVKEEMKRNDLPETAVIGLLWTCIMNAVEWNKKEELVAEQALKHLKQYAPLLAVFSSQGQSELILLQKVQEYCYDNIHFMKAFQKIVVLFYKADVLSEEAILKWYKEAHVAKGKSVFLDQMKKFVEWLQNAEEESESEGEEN
Sequence of UniProt Q8N2F6 (Q8N2F6 whole entry, looked up): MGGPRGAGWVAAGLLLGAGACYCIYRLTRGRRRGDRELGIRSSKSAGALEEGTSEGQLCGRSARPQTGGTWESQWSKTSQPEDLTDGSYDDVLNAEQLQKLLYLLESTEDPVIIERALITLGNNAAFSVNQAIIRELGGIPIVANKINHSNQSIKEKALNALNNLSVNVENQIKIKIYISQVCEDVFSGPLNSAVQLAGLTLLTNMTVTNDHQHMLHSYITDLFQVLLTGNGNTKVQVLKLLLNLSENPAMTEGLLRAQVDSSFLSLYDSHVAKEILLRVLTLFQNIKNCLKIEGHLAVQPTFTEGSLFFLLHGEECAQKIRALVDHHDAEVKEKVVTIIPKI

log2 fold change, inactive:
AP2M1 (UniProt Q96CW1) 0.025
ALDH9A1 (UniProt P49189) 0.066
AKR1C2 (UniProt P52895) 0.071
AUH (UniProt Q13825) -0.068
ATP6AP1 (UniProt Q15904) -0.012
ATP5IF1 (UniProt Q9UII2) 0.057
ACSM3 (UniProt Q53FZ2) -0.004
ALG11 (UniProt Q2TAA5) -0.005
BTAF1 (UniProt O14981) -0.005
ATL2 (UniProt Q8NHH9) 0.016
ARPP19 (UniProt P56211) -0.06
BAP1 (UniProt Q92560) -0.062
ARL1 (UniProt P40616) -0.139
ATP13A3 (UniProt Q9H7F0) 0.042
ADRM1 (UniProt Q16186) -0.079
BTBD6 (UniProt Q96KE9) 0.056
ABITRAM (UniProt Q9NX38) -0.052
AUP1 (UniProt Q9Y679) -0.025
BZW2 (UniProt Q9Y6E2) 0.002
ACTR1B (UniProt P42025) 0.01
ASB6 (UniProt Q9NWX5) -0.065
ADD1 isoform 3 (UniProt P35611) 0.007
ACSL5 isoform 3 (UniProt Q9ULC5) -0.021
ARHGAP4 isoform 2 (UniProt P98171) 0.003
BCLAF1 (UniProt Q9NYF8) 0.075
ARFIP1 (UniProt P53367) -0.109
AIFM2 (UniProt Q9BRQ8) 0.01
AIP (UniProt O00170) -0.031
ARMC10 (UniProt Q8N2F6) -0.001
ADH5 (UniProt P11766) -0.025
AARS2 (UniProt Q5JTZ9) -0.082
BECN1 (UniProt Q14457) 0.011
ALKBH5 (UniProt Q6P6C2) -0.03
ACAP2 (UniProt Q15057) -0.073
BAD (UniProt Q92934) -0.014
ARRDC1 (UniProt Q8N5I2) -0.014
B4GALNT1 (UniProt Q00973) 0.074
ACIN1 (UniProt Q9UKV3) -0.008
